Consider 8 compounds from PubChem BioAssay (Tox21).

Inconclusive results are not listed. Unmarked numbers belong to inactive results. Active and inactive are the calls of the source. Unless noted, calls come from the whole dose curve; as a rule, active = well fitted curve in the direction sought with a large enough effect in the repeat runs; inconclusive = weak or mixed curves; inactive = no such curve, though single readings can be large; an effect the other way counts as inactive or inconclusive.

Assay [1] can be described thus: qHTS assay to identify small molecule antagonists of the peroxisome proliferator-activated receptor delta (PPARd) signaling pathway - cell viability counter screen (AID 743213). Note: nearly all actives have a fitted effect of over 50% in size. Summed up:
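HEK293H PPARd UAS-bla cells, 5 h pre-incubation, compound + L165041 300 nM final, 17 h 37 C; B/G FRET substrate 2 h RT; then CellTiter-Glo 30 min RT, luminescence.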
Background: In qHTS, concentration-response curves come from the screen itself.

Assay [2] in a line: qHTS assay to identify small molecule agonists of the farnesoid-X-receptor (FXR) signaling pathway - cell viability counter screen (AID 743218). Note: nearly all actives have a fitted effect of over 45% in size. Summed up:
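Cytotoxicity counter-screen run in parallel, same wells: FXR-UAS-bla HEK 293T cells dosed 16 h at 37 C, viability read by CellTiter-Glo luminescence after 30 min at room temperature.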

Assay [3] addresses Bile acid receptor (Homo sapiens) (UniProt Q96RI1). Nature of the assay: qHTS assay to identify small molecule agonists of the farnesoid-X-receptor (FXR) signaling pathway (AID 743220; active = well fitted activation curve with a large enough effect in the signal ratio in the repeat runs, not every such curve was filed as active; the % refers to the signal ratio). The procedure, abridged: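 Beta-lactamase reporter under UAS control in GeneBLAzer FXR HEK 293T cells (5000/well) measured with LiveBLAzer FRET substrate after 2 h at room temperature. Compound exposure lasted 16 h at 37C.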

The nature of assay [4]: qHTS assay to identify small molecule antagonists of the farnesoid-X-receptor (FXR) signaling pathway - cell viability counter screen (AID 743221; active = well fitted cell-killing curve with a large enough effect in the repeat runs, not every such curve was filed as active; note: nearly all actives have a fitted effect of over 50% in size). The procedure, abridged:
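Here viability was scored by luminescence after CellTiter-Glo addition to wells already read for beta-lactamase. Prior treatment: compound plus CDCA (50 uM final), 16 h, 37 C, HEK 293T FXR-bla cells.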

The target of assay [5] is Vitamin D3 receptor (Homo sapiens) (UniProt P11473). As to the kind of experiment: qHTS assay to identify small molecule agonists of the vitamin D receptor (VDR) signaling pathway (AID 743222; calls by dose curve). Summed up: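 Quantitative HTS agonist-mode screen: compounds in DMSO were pin-transferred onto VDR-bla cells and incubated 16 h at 37C, 5% CO2. Reporter activity was detected with LiveBLAzer B/G FRET substrate after 2 h at room temperature.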

The target is the same in assay [6]. Nature of the assay: qHTS assay to identify small molecule antagonists of the vitamin D receptor (VDR) signaling pathway (AID 743223; active = well fitted inhibition curve with a large enough effect in the signal ratio in the repeat runs, not every such curve was filed as active; the % refers to the signal ratio). The procedure, abridged:
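Inhibition of agonist-driven VDR signalling is scored in VDR-bla cells: 3 nM final 1alpha,25-dihydroxyvitamin D3 plus compound, 16 h at 37C, then beta-lactamase detection by FRET substrate fluorescence after 2 h.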

Assay [7] can be described thus: qHTS assay to identify small molecule agonists of the vitamin D receptor (VDR) signaling pathway - cell viability counter screen (AID 743224). Note: series mostly up to about 63 µM; nearly all actives have a fitted effect of over 50% in size. The procedure, abridged:
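Viability is measured in the same wells as the VDR-bla reporter assay: after 16 h compound treatment and 2 h substrate loading, CellTiter-Glo is added and luminescence read 30 min later.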

Assay [8] is described as follows: qHTS assay to identify small molecule agonists of the NFkB signaling pathway - cell viability counter screen (AID 1159515; calls by dose curve; note: series mostly up to about 61 µM; nearly all actives have a fitted effect of over 55% in size). The procedure, abridged:
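Multiplexed viability readout: after the 5 hr compound exposure and 1.5 hr FRET substrate step, CellTiter-Glo reagent went into the same NFkB-bla ME-180 wells; ATP luminescence was measured after 30 min at room temperature.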

A short description of assay [9]: qHTS assay to identify small molecule agonists of the endoplasmic reticulum stress response signaling pathway (AID 1159516; active = well fitted activation curve with a large enough effect in the signal ratio in the repeat runs, not every such curve was filed as active; the % refers to the signal ratio; note: potency is the fitted concentration of half-maximal effect). The procedure, abridged:
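Tox21 10K library screened in quantitative HTS format on ESRE-bla HeLa cells, a beta-lactamase reporter under ER stress response element control; 5 hr treatment, FRET read.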

Assay [10] in a line: qHTS assay to identify small molecule agonists of the endoplasmic reticulum stress response signaling pathway - cell viability counter screen (AID 1159517; calls by dose curve; note: series mostly up to about 61 µM; nearly all actives have a fitted effect of over 50% in size). The procedure, abridged:
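HeLa cells carrying an ESRE-driven beta-lactamase reporter receive compound for 5 hr at 37 C. Cell viability is then gauged with CellTiter-Glo by luminescence, 30 min at room temperature.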

The nature of assay [11]: qHTS assay to identify small molecule antagonists of the retinoid-related orphan receptor gamma (ROR-gamma) signaling pathway - cell viability counter screen (AID 1159520). Note: nearly all actives have a fitted effect of over 50% in size. Summed up: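 Cytotoxicity was read from cellular ATP (CellTiter-Glo luminescence) after 16 hr at 37 C with 1 uM doxycycline induction. The inducer was added 2 hr after compound transfer to Tet-on ROR gamma CHO cells.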

The target in assay [12] is Nuclear receptor ROR-gamma (Homo sapiens) (UniProt P51449). As to the kind of experiment: qHTS assay to identify small molecule antagonists of the retinoid-related orphan receptor gamma (ROR-gamma) signaling pathway (AID 1159521; note: nearly all actives have a fitted effect of over 50% in size; note: potency is the fitted concentration of half-maximal effect). The procedure, abridged: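 Test compounds were applied to Tet-on RORγ CHO cells 2 h ahead of doxycycline hyclate (1 uM final). Luciferase reporter activity was quantified by luminescence after 16 h at 37 C and 5% CO2.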

Assay [13] can be described thus: qHTS assay to identify small molecule agonists of the AP-1 signaling pathway - cell viability counter screen (AID 1159525; calls by dose curve; note: nearly all actives have a fitted effect of over 55% in size). Summed up: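 Luminescent ATP readout (Cell Titer Glo, 30 min RT), normalised to DMSO and tetra n-octyl ammonium bromide controls. Cells were ME-180 AP-1-bla in 0.5% dialyzed FBS Opti-MEM, with a 5 h, 37 °C compound exposure.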
Assay [14] is described as follows: qHTS assay to identify small molecule agonists of the AP-1 signaling pathway (AID 1159526; calls by dose curve).
The nature of assay [15]: qHTS assay to identify small molecule antagonists of the vitamin D receptor (VDR) signaling pathway - cell viability counter screen (AID 743225). Note: nearly all actives have a fitted effect of over 50% in size. The procedure, abridged: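 Compounds were pinned onto VDR-bla HEK 293T cells together with 1-alpha,25-dihydroxyvitamin D3 at 3 nM final. After 16 h at 37C and 5% CO2 plus the reporter readout, cell viability was measured by CellTiter-Glo luminescence (30 min, room temperature).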

Assay [16] has as its target Retinoic acid receptor RXR-alpha (Homo sapiens) (UniProt P19793). As to the kind of experiment: qHTS assay to identify small molecule agonists of the RXR signaling pathway (AID 1159527; calls by dose curve; note: nearly all actives have a fitted effect of over 35% in size). The procedure, abridged: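 Using 9-cis retinoic acid as the reference agonist, chemicals were tested in HEK 293T cells […] for 16 hr; substrate loading lasted 2 hr at room temperature.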

The nature of assay [17]: qHTS assay to identify small molecule agonists of the peroxisome proliferator-activated receptor delta (PPARd) signaling pathway - cell viability counter screen (AID 743211). Note: nearly all actives have a fitted effect of over 55% in size. Summed up: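 In the same wells used for beta-lactamase reporter measurement, cytotoxicity is scored by CellTiter-Glo. HEK293H PPARd-bla cells receive compound for 17 h at 37C following a 5 h settling period.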

Assay [18] concerns the target Bile acid receptor (Homo sapiens) (UniProt Q96RI1). As to the kind of experiment: qHTS assay to identify small molecule antagonists of the farnesoid-X-receptor (FXR) signaling pathway (AID 743217; active = well fitted inhibition curve with a large enough effect in the signal ratio in the repeat runs, not every such curve was filed as active; the % refers to the signal ratio). The procedure, abridged: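 Antagonist mode against 50 uM (final) chenodeoxycholic acid stimulation in FXR-bla HEK 293T cells, 16 h at 37 °C. Inhibition detected as reduced beta-lactamase activity via LiveBLAzer B/G FRET fluorescence after 2 h at room temperature.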

For assay [19], the target named is Peroxisome proliferator-activated receptor delta (Homo sapiens) (UniProt Q03181). Nature of the assay: qHTS assay to identify small molecule agonists of the peroxisome proliferator-activated receptor delta (PPARd) signaling pathway (AID 743212; calls by dose curve). Summed up:
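HEK293H PPARd-bla cells; 5 h preincubation 37 C/5% CO2; compound (DMSO) 37 C; LiveBLAzer B/G FRET substrate 2 h RT; fluorescence intensity.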

The target is the same in assay [20]. As to the kind of experiment: qHTS assay to identify small molecule antagonists of the peroxisome proliferator-activated receptor delta (PPARd) signaling pathway (AID 743215; active = well fitted inhibition curve with a large enough effect in the signal ratio in the repeat runs, not every such curve was filed as active; the % refers to the signal ratio;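 note: cells stimulated with agonist L165041 at 300 nM final during compound exposure; series mostly up to about 62 µM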). The procedure, abridged: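 Inhibition of L165041-driven (300 nM final) PPARd signaling is scored in HEK293H UAS-bla cells. Exposure lasts 17 h at 37 C; beta-lactamase activity is then read by FRET substrate fluorescence after 2 h at room temperature.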

Vitamin D3 receptor (Homo sapiens), sequence (P11473 whole entry, looked up): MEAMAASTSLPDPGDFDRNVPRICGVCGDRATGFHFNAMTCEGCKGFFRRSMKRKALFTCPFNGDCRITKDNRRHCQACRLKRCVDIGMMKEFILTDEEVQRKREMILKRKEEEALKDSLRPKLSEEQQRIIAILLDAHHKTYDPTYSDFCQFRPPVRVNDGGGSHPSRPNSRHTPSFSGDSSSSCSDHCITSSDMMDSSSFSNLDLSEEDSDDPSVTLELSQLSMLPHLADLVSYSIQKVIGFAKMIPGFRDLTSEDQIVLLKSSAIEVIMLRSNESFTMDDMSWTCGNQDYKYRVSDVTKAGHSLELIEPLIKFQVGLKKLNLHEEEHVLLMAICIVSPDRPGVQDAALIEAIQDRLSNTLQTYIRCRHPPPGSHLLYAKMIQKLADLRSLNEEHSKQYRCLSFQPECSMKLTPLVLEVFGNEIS
Bile acid receptor (Homo sapiens), sequence (Q96RI1 whole entry, looked up): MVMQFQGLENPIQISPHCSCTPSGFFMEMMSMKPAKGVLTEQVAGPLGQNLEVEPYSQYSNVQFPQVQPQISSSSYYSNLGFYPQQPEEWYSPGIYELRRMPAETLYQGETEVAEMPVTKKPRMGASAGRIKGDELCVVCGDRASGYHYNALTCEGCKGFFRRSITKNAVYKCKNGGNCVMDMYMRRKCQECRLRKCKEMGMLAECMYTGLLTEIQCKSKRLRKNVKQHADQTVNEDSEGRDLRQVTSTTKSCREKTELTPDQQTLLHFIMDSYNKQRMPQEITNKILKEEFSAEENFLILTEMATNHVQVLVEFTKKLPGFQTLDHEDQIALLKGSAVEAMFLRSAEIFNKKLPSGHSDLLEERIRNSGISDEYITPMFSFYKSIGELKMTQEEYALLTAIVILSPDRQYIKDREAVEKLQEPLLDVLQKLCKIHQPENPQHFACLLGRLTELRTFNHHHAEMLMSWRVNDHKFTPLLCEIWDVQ
Peroxisome proliferator-activated receptor delta (Homo sapiens), sequence (Q03181 whole entry, looked up): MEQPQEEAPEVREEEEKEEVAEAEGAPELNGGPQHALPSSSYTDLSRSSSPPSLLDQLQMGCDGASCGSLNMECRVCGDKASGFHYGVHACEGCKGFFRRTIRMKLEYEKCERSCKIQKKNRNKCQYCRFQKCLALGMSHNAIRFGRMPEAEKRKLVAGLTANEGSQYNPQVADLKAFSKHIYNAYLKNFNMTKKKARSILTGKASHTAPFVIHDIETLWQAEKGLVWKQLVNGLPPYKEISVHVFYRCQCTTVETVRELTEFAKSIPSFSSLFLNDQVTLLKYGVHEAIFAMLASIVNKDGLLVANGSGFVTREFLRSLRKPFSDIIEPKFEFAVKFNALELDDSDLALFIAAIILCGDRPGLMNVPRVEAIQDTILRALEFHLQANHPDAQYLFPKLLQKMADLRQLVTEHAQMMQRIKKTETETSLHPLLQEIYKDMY
Retinoic acid receptor RXR-alpha (Homo sapiens), sequence (P19793 whole entry, looked up): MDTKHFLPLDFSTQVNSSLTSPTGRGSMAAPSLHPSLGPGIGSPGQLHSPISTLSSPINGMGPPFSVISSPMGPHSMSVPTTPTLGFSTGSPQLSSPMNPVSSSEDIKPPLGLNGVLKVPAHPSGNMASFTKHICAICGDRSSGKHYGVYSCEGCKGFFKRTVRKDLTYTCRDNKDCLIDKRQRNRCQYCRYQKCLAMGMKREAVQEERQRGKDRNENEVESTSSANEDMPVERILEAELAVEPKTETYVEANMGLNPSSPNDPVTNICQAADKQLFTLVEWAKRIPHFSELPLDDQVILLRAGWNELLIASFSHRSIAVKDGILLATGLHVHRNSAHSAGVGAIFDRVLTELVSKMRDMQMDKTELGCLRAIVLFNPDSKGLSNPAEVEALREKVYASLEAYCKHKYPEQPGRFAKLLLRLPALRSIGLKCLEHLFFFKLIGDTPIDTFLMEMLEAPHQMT

Turning to `COc1ccc(OC)c(OC)c1`, the Potency result in assay [1], in assay [2], in assay [4], in [6], in assay [7] and in [8] was “inactive” throughout. Further, the Potency result in assay [9], in assay [11], in assay [12], in [13] and in [14] was “inactive” in each case. The call in [3], in assay [5] and in assay [10] was inactive.

For the compound `CN1CCC(=C2c3ccccc3C=Cc3ccccc32)CC1`, the call in assay [3], in assay [5] and in [10] was inactive. The Potency entry in assay [4], in assay [6], in assay [7], in assay [15], in assay [8] and in assay [9] was “inactive” throughout. Besides, the Potency entry in assay [11], in assay [12], in assay [13] and in assay [16] was “inactive” in each case.

For `O=S1(=O)N=C(O)c2ccccc21`, the Potency entry in assay [17], in assay [2], in assay [4], in [7], in [15] and in assay [8] was “inactive” each time. In addition, the Potency result in assay [9], in [11], in [12], in assay [13] and in assay [14] was “inactive” each time. The result in assay [10] was inactive.

For `CCCCOc1cc(C(=O)OCCN(CC)CC)ccc1N`, the Potency result in assay [17], in assay [1], in assay [2], in [4], in assay [6] and in [7] was “inactive” in each case. In addition, the Potency entry in [15], in [8], in assay [9], in assay [11], in [12] and in assay [13] was “inactive” each time. The Potency entry in assay [16] is “inactive”. For the same compound, the result in [3], in [5] and in assay [10] was inactive.

On to `C=CC(=O)OCCOC(=O)CCC(=O)O`, for which the Potency result in [17], in [1], in assay [4], in [6], in [7] and in [15] was “inactive” throughout. The Potency result in assay [8], in assay [9], in [11], in [12], in assay [13] and in assay [16] was “inactive” throughout. The outcome in [18], in [3], in assay [5] and in assay [10] was inactive.

For `CC(=O)N(CC(=O)N(C)C)c1ccccc1`, the Potency result in assay [17], in assay [1], in assay [4], in [6], in assay [7] and in [8] was “inactive” throughout. Besides, the Potency entry in assay [9], in assay [11], in [12], in assay [13] and in assay [16] was “inactive” throughout. Also, the call in assay [19], in [20], in [3], in assay [5] and in assay [10] was inactive.

As to `CCc1nn(C2CCCCC2)c2cc(C3(C#N)CCC(C(=O)O)CC3)ccc12` (centres undefined), the Potency result in assay [17], in assay [1], in assay [2], in [4], in assay [6] and in assay [7] was “inactive” in each case. Further, the Potency entry in assay [15], in assay [8], in [11] and in [13] was “inactive” throughout. Further, the compound was called inactive in assay [19], in assay [3], in assay [5] and in assay [10]. Also, the values for the Potency in assay [9] and in [12] were 1.55 µM (active) and 27.3 µM (active), respectively.

In the case of `CCOC(=O)C1=NN(c2ccccc2)C(=O)C1`, the result in assay [19], in assay [3], in assay [5] and in [10] was inactive. Further, the Potency entry in assay [1], in assay [2], in [4], in assay [6], in assay [7] and in assay [15] was “inactive” in each case. For the same compound, the Potency result in assay [8], in assay [9], in assay [11], in assay [12], in [13] and in assay [14] was “inactive” in each case.
